Laboratory results published in PubChem BioAssay.

Experiments:
[1] = test system: Human papillomavirus type 1a protein E7 (residues 44-93); assay: small molecules binding HPV E7 44-93 – biochemical, small-molecule microarray, residues 44-93, 635 nm fluorescence, primary screen (AID 1108); conditions: fluorescence 635 nm, higher = more signal;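 note: E7 fragment applied at 1 µg/mL in TBST for 1 h at 4 C; score combines spot fluorescence with its signal to noise ratio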
[2] = hepatitis C replication reporter changes, two-sided – Huh7 cells, luciferase reporter, HCV replication inhibitor project, primary screen (AID 1109); conditions: Huh7 HCV replicon luciferase reporter, 48 h; higher = more signal;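 note: huh7 hepatoma cells harbouring a luciferase neomycin HCV replicon reporter; luciferase luminescence as measure of HCV replicon replication; test concentration not given here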
[3] = target: Left-right determination factor 2 (Homo sapiens) (UniProt O00292); assay: small molecules binding LEFTY2 protein – biochemical, small-molecule microarray, 635 nm fluorescence scan, primary screen (AID 1110); conditions: higher = more signal
[4] = target: Calmodulin-1 (Homo sapiens) (UniProt P0DP23); assay: small molecules binding calmodulin-1 with EGTA – biochemical, small-molecule microarray, Cy5-labelled CALM1, profiling panel (AID 1111); conditions: Cy5-CALM1 binding fluorescence, higher = more signal;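 note: labelled calmodulin applied in Tris saline Tween buffer holding calcium plus EGTA and DTT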
[5] = target: Calmodulin-1 (Homo sapiens) (UniProt P0DP23); assay: small molecules binding Ca-loaded calmodulin-1 – biochemical, small-molecule microarray, Cy5-labelled CALM1, plus calcium, artefact control for SMM control-protein annotation, profiling panel (AID 1112); conditions: Cy5-CALM1 binding fluorescence, higher = more signal;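 note: score merges spot fluorescence with signal to noise from triplicate slides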
[6] = probe aWnt5a binding to arrayed compounds – biochemical, biotinylated probe, 635/667 nm fluorescence, primary screen (AID 1113); conditions: small-molecule microarray, higher = more signal;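 note: score merges 667 nm fluorescence intensity with signal-to-noise per printed feature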
[7] = probe aShh binding to arrayed compounds – biochemical, biotinylated probe, 635/667 nm fluorescence, primary screen (AID 1114); conditions: small-molecule microarray, higher = more signal;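 note: probe is biotin-labelled aShh protein from a stem cell growth factor screen; measures binding of labelled protein to compounds printed on the slide; score merges feature fluorescence at 667 nm with signal-to-noise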
[8] = probe aNog binding to arrayed compounds – biochemical, biotinylated probe, 635/667 nm fluorescence, primary screen (AID 1115); conditions: small-molecule microarray, higher = more signal;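 note: probe is biotinylated aNog protein used at 0.15 µg/mL for 1 h at 4 C; z-score combines 667 nm fluorescence of each spot with its signal to noise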
[9] = target: Torsin-1A-interacting protein 1 (Homo sapiens) (UniProt Q5JTV8); assay: compound microarray binding of lysate hLAP1 – cell lysate, small-molecule microarray, COS7 lysate, 635/667 nm fluorescence, primary screen (AID 1116); conditions: 635 nm fluorescence, higher = more signal
[10] = target: Alpha-bungarotoxin (Bungarus multicinctus) (UniProt P60615); assay: compounds binding labelled alpha-BTX control protein – biochemical, small-molecule microarray, Alexa647 label, 635/667 nm fluorescence, artefact control for SMM control protein annotation, profiling panel (AID 1117); conditions: alpha-BTX-A647 binding fluorescence, higher = more signal
Sequence of Alpha-bungarotoxin (Bungarus multicinctus) (P60615 whole entry, looked up): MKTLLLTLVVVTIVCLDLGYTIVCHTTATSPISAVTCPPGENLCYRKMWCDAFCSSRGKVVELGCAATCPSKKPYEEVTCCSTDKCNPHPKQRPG

Sequence of Left-right determination factor 2 (Homo sapiens) (O00292 whole entry, looked up): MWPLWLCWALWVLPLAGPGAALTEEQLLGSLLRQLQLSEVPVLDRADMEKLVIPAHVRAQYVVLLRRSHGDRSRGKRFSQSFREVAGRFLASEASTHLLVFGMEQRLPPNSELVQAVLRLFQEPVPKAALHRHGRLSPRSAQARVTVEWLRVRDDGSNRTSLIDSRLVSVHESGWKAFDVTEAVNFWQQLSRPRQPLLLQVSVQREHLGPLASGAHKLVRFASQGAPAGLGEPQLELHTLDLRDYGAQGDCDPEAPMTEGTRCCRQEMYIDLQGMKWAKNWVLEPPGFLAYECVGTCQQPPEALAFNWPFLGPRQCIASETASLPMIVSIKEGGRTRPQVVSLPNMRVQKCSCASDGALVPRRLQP
Sequence of Torsin-1A-interacting protein 1 (Homo sapiens) (Q5JTV8 whole entry, looked up): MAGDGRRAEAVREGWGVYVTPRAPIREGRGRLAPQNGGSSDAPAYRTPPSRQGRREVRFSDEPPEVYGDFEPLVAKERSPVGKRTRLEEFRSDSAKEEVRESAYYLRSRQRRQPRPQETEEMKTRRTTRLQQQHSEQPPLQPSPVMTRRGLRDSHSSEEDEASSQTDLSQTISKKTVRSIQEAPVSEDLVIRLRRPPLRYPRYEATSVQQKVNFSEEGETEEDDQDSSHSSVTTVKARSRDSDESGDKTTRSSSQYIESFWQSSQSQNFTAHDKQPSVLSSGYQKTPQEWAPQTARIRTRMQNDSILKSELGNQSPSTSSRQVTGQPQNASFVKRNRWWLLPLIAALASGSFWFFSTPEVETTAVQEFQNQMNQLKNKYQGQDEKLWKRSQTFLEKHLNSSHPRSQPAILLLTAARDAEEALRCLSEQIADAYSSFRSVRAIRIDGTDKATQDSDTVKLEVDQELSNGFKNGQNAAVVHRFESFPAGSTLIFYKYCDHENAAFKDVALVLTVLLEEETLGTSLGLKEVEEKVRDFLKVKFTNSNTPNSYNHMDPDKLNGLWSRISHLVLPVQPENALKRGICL

CCCN1C(=O)[C@]2(Cc3ccccc31)N=C(c1ccc(OCCCO)cc1)O[C@@H]2c1ccccc1
composite z-score [1]: 1.42
z-score [2]: -3.29
composite z-score [3]: -0.148
composite z-score [4]: 1.98
composite z-score [5]: -0.317
composite z-score [6]: 0.0427
composite z-score [7]: 1.17
composite z-score [8]: 0.401
composite z-score [9]: 0.414
composite z-score [10]: 1.28

COC(=O)C1=CC(CCCO)=CC(c2cccs2)N(C)C=C1C(=O)OC (stereo not given)
composite z-score [1]: 0.0867
z-score [2]: -1.31
composite z-score [3]: -0.876
composite z-score [4]: 0.127
composite z-score [5]: 0.618
composite z-score [6]: -0.0981
composite z-score [7]: -0.165
composite z-score [8]: -0.0879
composite z-score [9]: 0.044
composite z-score [10]: 0.498

C=CC[C@H](OC(=O)Nc1ccc(SC)cc1)c1ccc(O)c2ccccc12
composite z-score [1]: 1.4
z-score [2]: -4.92
composite z-score [3]: 0.679
composite z-score [4]: 1.28
composite z-score [5]: 0.411
composite z-score [6]: -0.0819
composite z-score [7]: 0.23
composite z-score [8]: -0.134
composite z-score [9]: 0.986
composite z-score [10]: 1.78

[N-]=[N+]=Nc1ccccc1C[C@]1(C(=O)O)COC(c2ccc(OCCCO)cc2)=N1
composite z-score [1]: 0.118
z-score [2]: 0.928
composite z-score [3]: -0.856
composite z-score [4]: 0.166
composite z-score [5]: 0.897
composite z-score [6]: 0.0718
composite z-score [7]: 0.232
composite z-score [8]: 0.253
composite z-score [9]: -0.811
composite z-score [10]: -0.215

COC(=O)C1=CC(CCCO)=CC(c2ccc(CN3CCCC3)cc2)N(Cc2cccc(OC(F)(F)F)c2)C=C1C(=O)OC (stereo not given)
composite z-score [1]: 1.38
z-score [2]: -1.18
composite z-score [3]: 0.0706
composite z-score [4]: 2.08
composite z-score [5]: 0.695
composite z-score [6]: -0.172
composite z-score [7]: -0.0953
composite z-score [8]: 0.947
composite z-score [9]: 2.1
composite z-score [10]: 1.89

C=C[C@@H](OC)[C@H](OC(=O)Nc1ccc(OC)cc1)c1ccc(O)c(F)c1
composite z-score [1]: 0.392
z-score [2]: 0.859
composite z-score [3]: -0.227
composite z-score [4]: -1.84
composite z-score [5]: -1.47
composite z-score [6]: -0.208
composite z-score [7]: 0.0796
composite z-score [8]: -0.834
composite z-score [9]: 0.302
composite z-score [10]: -0.839

O=C1OCCC=C[C@H]2OC34C=CCN(Cn5nnc6ccccc65)C(=O)[C@H]3N(CCCO)C(=O)[C@@H]4C12 (stereo not given in full)
composite z-score [1]: -0.69
z-score [2]: -0.642
composite z-score [3]: -1.02
composite z-score [4]: -0.5
composite z-score [5]: -0.0354
composite z-score [6]: -0.112
composite z-score [7]: -0.388
composite z-score [8]: -0.527
composite z-score [9]: 0.879
composite z-score [10]: 0.204

COc1cccc(C)c1NC(=O)O[C@H]1[C@H](OC(=O)Nc2ccccc2-c2ccccc2)[C@H](OC(=O)Nc2ccccc2-c2ccccc2)[C@@H](OC)O[C@@H]1CO
composite z-score [1]: 1.41
z-score [2]: -2.36
composite z-score [3]: 0.679
composite z-score [4]: 1.72
composite z-score [5]: 0.11
composite z-score [6]: 0.0304
composite z-score [7]: -0.0192
composite z-score [8]: -0.518
composite z-score [9]: 1.26
composite z-score [10]: 0.688

COc1cccc(C)c1NC(=O)O[C@H]1[C@H](OC(=O)Nc2ccc3c(c2)OCO3)[C@@H](OC(=O)Nc2ccc3c(c2)OCO3)[C@@H](OC)O[C@@H]1CO
composite z-score [1]: 1.42
z-score [2]: 0.658
composite z-score [3]: 0.794
composite z-score [4]: 0.108
composite z-score [5]: -1.04
composite z-score [6]: 0.0973
composite z-score [7]: 0.149
composite z-score [8]: -0.0899
composite z-score [9]: 1.5
composite z-score [10]: 0.869

COc1ccc([Si](C)(C)[C@@H]2[C@@H](CCO)O[C@]3(C(=O)N(Cc4ccccc4)c4ccc(N5C(=O)c6cccc7cccc5c67)cc43)[C@H]2C)cc1
composite z-score [1]: -0.432
z-score [2]: -4.17
composite z-score [3]: -0.558
composite z-score [4]: 0.991
composite z-score [5]: 0.836
composite z-score [6]: -0.251
composite z-score [7]: -0.237
composite z-score [8]: 0.2
composite z-score [9]: -0.697
composite z-score [10]: 0.0366

CCCC1(C(=O)OC)C=C2C(=C(C)C(=O)C2C)CN1 (stereo not given)
composite z-score [1]: -0.75
z-score [2]: -0.442
composite z-score [3]: -0.569
composite z-score [4]: -0.119
composite z-score [5]: 0.881
composite z-score [6]: -0.0512
composite z-score [7]: 0.0141
composite z-score [8]: 0.929
composite z-score [9]: 0.635
composite z-score [10]: -0.14

COc1ccc(CCNC(=O)[C@@]2(c3ccc([N+](=O)[O-])cc3)CC(=O)N(C3CCCCC3)[C@@H]2c2ccc(CO)cc2)cc1
composite z-score [1]: 0.91
z-score [2]: -0.88
composite z-score [3]: -0.197
composite z-score [4]: 0.36
composite z-score [5]: 0.323
composite z-score [6]: -0.0341
composite z-score [7]: -0.0886
composite z-score [8]: -0.203
composite z-score [9]: 0.774
composite z-score [10]: 0.823

O=C(O)[C@@H]1[C@@H]2C(=O)N(c3ccccc3)C(=O)[C@@H]2C[C@@H]1Sc1ccccc1
composite z-score [1]: -0.933
z-score [2]: 0.0105
composite z-score [3]: -0.603
composite z-score [4]: 0.172
composite z-score [5]: 0.474
composite z-score [6]: 0.0676
composite z-score [7]: 0.328
composite z-score [8]: -0.0554
composite z-score [9]: 0.351
composite z-score [10]: -0.909

Cc1ccc(NN2C(C(O)c3c(F)cccc3Cl)C=CC3C(=O)N(C4CCCCC4)C(=O)C32)cc1 (stereo not given)
composite z-score [1]: 0.51
z-score [2]: -1.26
composite z-score [3]: -0.348
composite z-score [4]: 1.96
composite z-score [5]: 1.14
composite z-score [6]: -0.0179
composite z-score [7]: 0.261
composite z-score [8]: 1.22
composite z-score [9]: 0.983
composite z-score [10]: 1.93

COC(=O)[C@@]1(Cc2ccc(OC)cc2)[C@H]2c3cc(C(=O)N(C)C)n(Cc4ccc(C)o4)c3C[C@H]2CN1C(=O)c1ccccc1
composite z-score [1]: 1.42
z-score [2]: -2.04
composite z-score [3]: -0.466
composite z-score [4]: 0.372
composite z-score [5]: -0.223
composite z-score [6]: 0.091
composite z-score [7]: 0.596
composite z-score [8]: 0.243
composite z-score [9]: 1.27
composite z-score [10]: 0.41

COC(=O)C1(CC(C)C)C=C2C(=C(c3ccccc3)C(=O)C2C)CN1 (stereo not given)
composite z-score [1]: -0.518
z-score [2]: -1.33
composite z-score [3]: -0.844
composite z-score [4]: -0.0555
composite z-score [5]: 0.358
composite z-score [6]: 0.554
composite z-score [7]: 0.538
composite z-score [8]: 0.689
composite z-score [9]: 1.09
composite z-score [10]: -0.194

[N-]=[N+]=Nc1ccccc1C[C@@]1(C(N)=O)N=C(c2ccc(OCCCO)cc2)O[C@@H]1c1ccccc1N=[N+]=[N-]
composite z-score [1]: 1.03
z-score [2]: -2.35
composite z-score [3]: -0.0762
composite z-score [4]: 1.51
composite z-score [5]: 0.827
composite z-score [6]: -0.132
composite z-score [7]: 0.0948
composite z-score [8]: -0.722
composite z-score [9]: 1.01
composite z-score [10]: 1.09

COc1ccc([Si](C)(C)[C@@H]2[C@@H](CC(=O)N3CCC[C@H]3CO)O[C@]3(C(=O)N(Cc4cccc(N5C(=O)COc6ccccc65)c4)c4ccccc43)[C@H]2C)cc1
composite z-score [1]: 1.35
z-score [2]: -4.2
composite z-score [3]: 0.486
composite z-score [4]: 1.49
composite z-score [5]: 0.343
composite z-score [6]: 0.0215
composite z-score [7]: 0.131
composite z-score [8]: -0.368
composite z-score [9]: 1.41
composite z-score [10]: 0.678
